Many of the other results were omitted from the sample, so hits are more common in it than they were.
Caspase-1 inhib – allosteric or competitive inhibitors of human caspase-1; P29466; Caspase-1 enzyme, Ac-WEHD-AFC fluorogenic rate; Potency, µM (highest dose often 57.5 µM), for inactives: at the top dose activity change, negative = inhibition, usual class: inhibitors; 75,000 compounds, 0.03% hits; AID 900;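 note: plate controls were vehicle for no effect and no substrate for full effect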
GBA activity – alters purified human glucocerebrosidase activity; purified enzyme, resorufin glucoside fluorescence (screen aimed at inhibitors), 20 min; P04062; Potency, µM; 48,000 compounds, 1.1% hits; in the data active = potency below about 15 µM; inconclusive = mostly about 16 µM to 33 µM;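 note: the screen sought inhibitors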
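Normal human glucocerebrosidase (0.2 nM final) was assayed with resorufin β-D-glucopyranoside (30 uM final) in 50mM citric acid/KH2PO4, 10mM sodium taurocholate, 0.01% tween-20, pH 5.9. Compounds were titrated; fluorescence (Ex 548, Em 600) read after 20 min at RT.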
USP2a inhib – USP2a (human) protease inhibition; O75604; USP2a enzymatic assay, qHTS inhibition; Potency, µM (titrated, usually from 38.3 µM), for the others: at the highest dose activity change, negative = inhibition, actives largely listed as inhibitors; 60,000 compounds, 0.1% hits; AID 927; note: nearly all actives have a fitted effect of over 60% in size
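Coupled readout: USP2-cleaved Ub-PLA2 (20nM final) turns over NBD C6-HPC (20uM final), Ex 460nm/Em 535nm after 2.5 h, time-zero read flagging artifacts. Enzyme (20nM final, pH 8.0 Tris) given 30 min RT with compound first; NEM defines full inhibition.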
Caspase-7 inhib – allosteric or competitive inhibitors of human caspase-7; recombinant caspase-7, Ac-DEVD-AFC fluorescence rate; Potency, µM (highest dose often 57.5 µM), without a hit: top-dose activity change, negative = inhibition, actives largely listed as inhibitors; 75,000 compounds, 0.02% hits; AID 889; active = well fitted inhibition curve with a large enough effect in the main read-out, with a control signal flat, not every such curve was filed as active; inconclusive = small, poorly fitted or top-dose-only effect, or a change in a side signal; note: % of control where 0% means no effect
Active calls of the source: *; i = inactive; ? = inconclusive; · = not tested or not shown; [ ] = dose if it differs, or a comment. Unless noted, calls come from the whole dose curve; as a rule, active = well fitted curve in the direction sought with a large enough effect; inconclusive = small, poorly fitted or top-dose-only effect, or another doubt; inactive = no such curve, though single readings can be large; an effect the other way counts as inactive or inconclusive. Potency is the fitted concentration of half-maximal effect.

SMILES	Caspase-1 inhib	GBA activity	USP2a inhib	Caspase-7 inhib
CCC(=O)Nc1ccc(C(=O)Cn2nc(C(=O)O)c3ccccc3c2=O)cc1	-3%	4.6*	5%	-13%
CCCCCN=Cc1c(C)[nH]n(-c2nc3ccccc3s2)c1=O	0%	·	18%[7.66 µM]	1%
O=C(Nc1ccc(OC(=O)c2ccncc2)cc1)c1ccncc1	3%	1.9*	-3%	-2%
Cc1cccc(NC(=O)Cn2nnc(-c3cccs3)n2)c1C	-5%	>77	10%	-4%
Fc1ccccc1N1CCN(c2nc3ccccc3n3nnnc23)CC1	-9%	13*	35%	-8%
COCc1nnc(NC(=O)c2sc3ccccc3c2Cl)s1	0%	>77	-10%	0%
COC(=O)c1sccc1NC(=O)Cn1nnc(-c2ccc(C)cc2)n1	-3%	15*	4%	-4%
Cc1nnc(NC(=O)c2c(F)c(F)c(F)c(F)c2F)s1	-1%	?	-4%	1%
O=C(Cn1nnc(-c2ccccc2F)n1)Nc1ccc(S(=O)(=O)NC2CCCC2)cc1	3%	6.9*	-1%	1%
COc1ccc(C(=O)Nc2cc(C)on2)cc1	-2%	·	4%[7.66 µM]	-1%
CS(=O)(=O)N1CCC(C(=O)Nc2ccc(Oc3ccccc3)cc2)CC1	-1%	14*	5%	-1%
COCCCNC(=O)CCC(=O)Nc1ccc2nc(N3CCOCC3)cc(C)c2c1	3%	6.8*	4%	0%
N#CC(=NCCO)C1=C(O)c2ccccc2C1=O	3%[11.5 µM]	·	·	-2%[11.5 µM]
CCN1CCc2c(sc(N)c2C#N)C1	·	>77	6%	?
CCc1ccc(NC(=O)C2CCN(S(C)(=O)=O)CC2)cc1	-2%	?	4%	-5%
Cc1cccc(Nc2nc(N)nc(CN3CCN(c4ccccc4)CC3)n2)c1	-1%	4.3*	41%	-2%
Cc1cc(N2CCN(C)CC2)nc2ccc(NC(=O)CCC(=O)NCCC3=CCCCC3)cc12	-3%	?	16%	0%
Cc1cccc(Nc2nc(N)nc(CN3CCN(Cc4ccc5c(c4)OCO5)CC3)n2)c1	0%	9.8*	32%	0%
CCCCOc1ccc(OCCCC)c2c1NC1(N2)C(=O)N(C(C)=O)c2ccccc21	-1%	6.1*	2%	0%
O=C1OC2(c3cc(Br)c(O)c(Br)c3Oc3c2cc(Br)c(O)c3Br)c2c(Cl)c(Cl)c(Cl)c(Cl)c21	?	·	·	-14%
Cc1nnc(NC(=O)c2ccccc2Br)s1	-1%	3.9*	-2%	-2%
CCNC(=O)N1C(=O)C2(OCCO2)c2ccccc21	0%	>77	0%	2%
CCCCNC(=O)CCC(=O)Nc1ccc2nc(N3CCOCC3)cc(C)c2c1	-4%	3.8*	13%	-2%
Cc1nnc(NC(=O)c2sc3ccccc3c2Cl)s1	1%	15*	17%	-4%
Cc1ccc(Nc2nc(N)nc(CN3CCCCCC3)n2)c(C)c1	-1%	·	23%	-3%
SMILES	Caspase-1 inhib	GBA activity	USP2a inhib	Caspase-7 inhib
COc1ccc(CNc2ccnc(-c3ccc(N(C)C)cc3)n2)c(OC)c1	?	·	63%	?
CC(C)=CCC/C(C)=C/CO/N=C1/C[C@@H](O)[C@@H](O)[C@@H]2[C@@H]3C(=O)N(Cc4ccc5c(c4)OCO5)C(=O)[C@H]3CC[C@H]12	0%[11.5 µM]	·	·	-3%[11.5 µM]
CCOC(=O)C1CCCN(C(=O)CCC(=O)Nc2ccc3nc(N4CCOCC4)cc(C)c3c2)C1 (stereo not given)	-2%	2.6*	15%	-3%
Cc1nnc(NC(=O)c2ccccc2F)s1	1%	7.9*	-6%	-1%
COC(=O)c1ccc(NC(=O)C2CCN(S(C)(=O)=O)CC2)cc1	1%	>77	-6%	2%
Cc1cc(N2CCOCC2)nc2ccc(NC(=O)C3CCC(C)CC3)cc12 (stereo not given)	-2%	0.061*	21%	-2%
O=C(c1cc(C(F)(F)F)cc(C(F)(F)F)c1)N1CCC2(CC1)CN(c1ncccn1)C2	-2%	·	61%	0%
CCN1CCN(c2cc(C)c3cc(NC(=O)c4ccc(Br)o4)ccc3n2)CC1	-2%	5.1*	25%	-1%
COc1cccc(N2CCN(Cc3nc(N)nc(Nc4ccccc4)n3)CC2)c1	0%	2.9*	24%	-1%
Cc1nn(CC(=O)Nc2ccccc2)c(=O)c2ccccc12	1%	>77	7%	1%
CC(=O)c1sc2nc(-c3cccs3)cc(C(F)(F)F)c2c1N	?	14*	26%	?
COc1ccc(/C=N/NC(=O)c2cc(-c3ccc(Cl)cc3)n[nH]2)cc1OC	-6%	·	·	-7%
CCOc1ccc(NC(=O)c2ccncc2)cc1	0%	i	2%	0%
O=C1C(SCCO)=C(SCCO)C(=O)c2ccccc21	16µM*	·	0%	-11%
O=C1C2C3C=CC(C2C(=O)N1CN1CCOCC1)C1C2C(=O)N(CN4CCOCC4)C(=O)C2C31 (stereo not given)	1%[11.5 µM]	·	·	-1%[11.5 µM]
O=C(Nc1nncs1)c1ccccc1Br	-1%	·	0%	0%
Cc1cc(NC(=O)c2ccc3nc(-c4ccccc4)c(-c4ccccc4)nc3c2)no1	-1%	14*	9%	0%
Cc1cccc(Nc2nc(N)nc(CN3CCN(c4ccccc4F)CC3)n2)c1	-1%	1.4*	40%	-1%
COc1ccc(C2CC(=O)N3CN(c4ccc(C)c(Cl)c4)CSC3=C2C#N)cc1OC (stereo not given)	32µM*	·	·	?
O=c1cnc2cnc(Nc3ccccc3)nc2n1CCc1ccccc1	?	·	87%	-25%
CN1CCN(Cc2nc(N)nc(Nc3ccc4c(c3)OCCO4)n2)CC1	-1%	>77	3%	0%
COc1ccc(N2CCN(Cc3cc(=O)oc4c3ccc3ccccc34)CC2)cc1	-1%	3.3*	7%	-1%
OC[C@@H]1O[C@@H](n2cnc3c(NC4CCCC4)ncnc32)[C@@H](O)[C@H]1O	2%	·	-8%	2%
Nc1nc(CN2CCN(c3ccccn3)CC2)nc(Nc2ccc(Cl)cc2)n1	-3%	i	36%	-2%
CC(C)c1ccc(NC(=O)C2CCN(S(C)(=O)=O)CC2)cc1	-1%	12*	3%	-1%
SMILES	Caspase-1 inhib	GBA activity	USP2a inhib	Caspase-7 inhib
CCNc1ncc2ncc(=O)n(Cc3ccc(F)cc3)c2n1	·	·	193%	?
CCN1CCN(c2cc(C)c3cc(NC(=O)c4ccncc4)ccc3n2)CC1	-6%	·	·	-3%
COCCNC(=O)c1ccc(Cc2nc3ccccc3[nH]2)cc1	-2%	·	·	-1%
Cc1ccc2cc(C(c3nnnn3CC3CCCO3)N3CCCC4(CCCCC4)C3)c(=O)[nH]c2c1 (stereo not given)	-11%	10*	46%	-10%
CC1=C(C(=O)O)N2C(=O)C(NC(=O)C(N)c3ccccc3)C2SC1 (stereo not given)	1%	·	-19%	0%
OC[C@@H]1O[C@H](O)[C@@H](Cl)[C@H](O)[C@@H]1O	-1%	·	2%	-1%
CCCc1[nH]n(-c2nc3ccccc3s2)c(=O)c1C=NCC1CCCO1 (stereo not given)	4%	13*	122%	-2%
O=C(Nc1ccc(N2CCOCC2)cc1)C1CC1	-1%	>77	-6%	0%
c1cnc(N2CCN(c3ncnc4c3oc3ccccc34)CC2)nc1	-2%	5.7*	10%	-1%
N#Cc1c(N)sc(=S)c2c1CCN(Cc1ccccc1)C2	·	·	19%	13µM*

Source: PubChem (National Center for Advancing Translational Sciences (NCATS))
